The source of these data is ChEMBL document CHEMBL4888484, “Replenishing the malaria drug discovery pipeline: Screening and hit evaluation of the MMV Hit Generation Library 1 (HGL1) against asexual blood stage Plasmodium falciparum ,using a nano luciferase reporter read-out” (2022).

Out of some 150,000 compounds screened, about 540 (0.36%) showed an effect of 50% or more. The entries come from a sample that favours strong results as a whole.

The test system of this experiment is Plasmodium falciparum. The experiment in a line: Primary screen in NF54 nanoGlo assay, in single point, at 2uM, 72h; a lower Z score goes with more inhibition. Conditions: timepoint 72 hour. The experiment is classed as functional, Erythrocyte.
Regarding `CCCc1nnsc1C(=O)N1CCc2nc(NC(=O)OCC)sc2C1`, the “% Inhibition” value is -5% and the Z score is 1.08.
In the same order, the values of `CC(C)[C@H]1CN(C)CCN1Cc1ccc2cc(O)ccc2c1` are -17% and 2.23.
In the same order, the values of `O=C(N[C@@H](Cn1nccn1)c1ccccc1)c1cc(Br)ccc1Cl` are 57% and -6.89.
In the same order, the values of `Cc1c(F)cccc1-c1ccc(CNc2cccc(CN3CCC(O)CC3)c2)o1` are 8% and -0.88.
In the case of `Cn1nccc1[C@@H]1CN(C(=O)NCc2ccon2)CCO1`, the “% Inhibition” value is given as -3% and the Z score turned out to be 0.43.
In the same order, the values of `CCN(CC)C(=O)Nc1ccc(-c2c(C)nn(CC(N)=O)c2C)cc1` are 1% and -0.2.
Turning to `Cn1nccc1/C=C1\CC2C3CCc4cc(O)ccc4C3CCC2(C)C1O` (stereo not given), the “% Inhibition” value is 54% and the Z score is on record as -6.08.
In the same order, the values of `OC[C@H]1CCCN(CCNc2ccc3cc(Cl)ccc3n2)C1` are 12% and -1.36.
Regarding `COCCNc1c(-c2ccccc2)nc2sc(C(=O)NCc3cccnc3)c(C)n12`, the “% Inhibition” value stood at -31% and the Z score is recorded as 3.13.
Regarding `COc1ccccc1N(C)Cc1c(C)noc1C`, the “% Inhibition” value is 7% and the Z score worked out at -0.98.
In the same order, the values of `CC1(C)CN(Cc2nnc(C3CC3)o2)CCN1Cc1ccccc1` are -3% and 0.43.
In the same order, the values of `CCc1cnc(C)nc1N1CCC(N2CC(n3nc(C)cc3C)C2)CC1` are 6% and -1.11.
Consider `C[C@@H](C(=O)N(C)CC1(CO)CCCC1)N1CCN(C)CC1`, for which the “% Inhibition” value was -13% and the Z score came to 1.47.
In the same order, the values of `Cc1nc2ccc(NC(=O)Nc3ccc(F)cc3F)cc2s1` are -9% and 1.17.
On to `O=C(Nc1c(S(=O)(=O)c2ccccc2)c2nc3ccccc3nc2n1CCc1ccccc1)c1ccc(Cl)cc1`, for which the “% Inhibition” value is 101% and the Z score was -8.88.
In the same order, the values of `CCOc1ccc(-[n+]2cc(-c3ccccc3)n3c2CCC3)cc1` are 68% and -6.48.
In the same order, the values of `Cn1nc(-c2nc(-c3cccc(F)c3)no2)c2c1CCN(C(=O)c1cccc(F)c1)C2` are -7% and 0.84.
For `COCCNC(=O)CCc1cn(-c2ccccc2)nc1-c1ccc2c(c1)OCO2`, the “% Inhibition” value is recorded as -10% and the Z score is on record as 1.35.
In the case of `Cc1cccc(S(=O)(=O)Nc2ccc3nc(NC(=O)c4ccccc4)sc3c2)c1`, the “% Inhibition” value is on record as 37% and the Z score came out at -0.65.
In the same order, the values of `O=C(Cn1nnc2ccccc21)N(Cc1ccccc1)C1(C(=O)Nc2ccc3c(c2)OCO3)CCCCC1` are 50% and -5.71.
In the same order, the values of `Cc1noc(C)c1N(C)C(=O)Nc1cccnc1` are -2% and 0.36.
`O=C(O)c1ccc2c(NC3CCCC3)ncnc2c1`: the “% Inhibition” value is -5% and the Z score was found to be 0.71.
`Cc1ccc(-n2nc3c(=O)n([C@@H](C)C(=O)NCc4ccc(Cl)cc4)nc(C)c3c2C)cc1`: the “% Inhibition” value is 10% and the Z score was determined as -1.13.
As for `CCc1nc(CCNC(=O)Cc2sc(N)nc2C)no1`, the “% Inhibition” value is -22% and the Z score is 2.33.
With `Cc1ccccc1-c1oc(C)c(C)[n+]1[O-]`, the “% Inhibition” value is on record as 2% and the Z score stood at -0.28.
In the same order, the values of `N[C@H]1C[C@H](c2cc(NCCCc3cccnc3)nc(C3CC3)n2)C1` are 71% and -7.09.
In the same order, the values of `CC(NCC(C)N1CCOCC1C)c1cnn(C(C)C)c1` (stereo not given) are 1% and -0.14.
In the same order, the values of `c1ccc(-c2cc([C@@H]3NCCc4[nH]cnc43)on2)cc1` are -4% and 0.56.
`COc1cc2c(cc1-c1nccn1Cc1noc(C(C)C)n1)OCO2`: the “% Inhibition” value is on record as 5% and the Z score was determined as -0.45.
In the same order, the values of `COc1ccccc1C(C)(C)c1noc([C@@]2(C)CCNC(=O)C2)n1` are -3% and 0.4.
With `N[C@@H](c1ccc2c(c1)CCO2)c1cc(Cl)ccc1Cl`, the “% Inhibition” value was 0% and the Z score turned out to be -0.02.
In the same order, the values of `Cc1cc(N(C)C)nc(NCCNC(=O)Nc2cccc(F)c2C)n1` are 20% and -2.61.
In the same order, the values of `O=C(O)c1ccccc1-c1cc(O)cc(CC[C@H]2CCCCN2)c1` are -15% and 2.8.
In the same order, the values of `COc1cc(Cl)c(C)cc1NC(=O)c1cc(=O)n(-c2ccc(C)cc2)[nH]1` are 53% and -6.9.
As to `Cc1cc(NC(=O)COc2ccccc2)nn1-c1ccc(Cl)cc1`, the “% Inhibition” value is recorded as -3% and the Z score stood at 0.32.
As to `O=C(Nc1nncs1)c1cccc(C(=O)Nc2nncs2)n1`, the “% Inhibition” value is given as 77% and the Z score is listed as -14.68.
In the same order, the values of `Cc1ccc(C)c(C(=O)N[C@@H](C)c2nc(-c3cccnc3)cs2)c1` are 0% and -0.01.
For the compound `COc1c[nH]c(C(=O)NC2CCN(Cc3ccccc3)CC2)cc1=O`, the “% Inhibition” value turned out to be 60% and the Z score is reported as -7.68.
On to `O=C(CC(c1ccccc1)c1ccccc1)N1CC(=O)N2CCc3ccccc3[C@@H]2C1`, for which the “% Inhibition” value is listed as 39% and the Z score came to -5.29.
In the case of `Cn1nnc(CNC[C@H](O)c2ccc(Cl)c(Cl)c2)n1`, the “% Inhibition” value came to 5% and the Z score is on record as -1.08.
